MBD2 DNA inh: inhibitors of MBD2 binding to methylated DNA, primary screen, biochemical, TR-FRET, DNA-binding domain, human; Methyl-CpG-binding domain protein 2 (Homo sapiens), Q9UBB5; MBD2 binding to methylated oligonucleotide; inhibition, % at 4.4 µM; 370,000 compounds, 0.31% hits; in the data active = inhibition above about 13%
UHRF1 MBD2 ctr: UHRF1 methylated DNA binding inhibitors, primary screen, counter-screen for MBD2 inhibitor project, biochemical, TR-FRET, human UHRF1, single concentration | E3 ubiquitin-protein ligase UHRF1 (Homo sapiens), Q96T88 | UHRF1 binding to methylated oligo | inhibition, % at 4.4 µM | 370,000 compounds, 0.75% hits | AID 687016, 2013; in the data active = inhibition above about 21%;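 note: UHRF1 SRA domain binding a hemimethylated CpG hairpin DNA probe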
rCAG RNA binder: binders of r(CAG) RNA repeats, primary screen, biochemical, fluorescence. r(CAG) RNA repeat, TO-PRO-1 dye displacement fluorescence. inhibition, % at 3 µM. 370,000 compounds, 1.3% hits. AID 651821, 2012;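 active = inhibition above the plate cutoff, the mean of all test compounds on that plate plus 3 SD, cut at about 35% in these data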;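 note: higher means more dye released from RNA so lower well fluorescence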
ABHD5-PLIN5 inh: ABHD5-PLIN5 interaction inhibitors, primary screen, cell lysate, split luciferase complementation, luminescence | Perilipin-5 (Homo sapiens) + 1-acylglycerol-3-phosphate O-acyltransferase ABHD5 (Homo … | Split G. princeps luciferase complementation, 4 h | inhibition, % at 4 µM | 360,000 compounds, 0.78% hits | AID 602281, 2012;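 active = inhibition above the mean inhibition across every tested compound plus 3 SD, cut at about 22% in these data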
LEDGF integ inh: blockers of LEDGF/p75-dependent integrase strand transfer – biochemical, TR-FRET, high throughput, primary screen; 370,000 compounds, 0.64% hits; inhibition, % at 3.7 µM; HIV-1 integrase (with human LEDGF/p75); TR-FRET IN-LEDGF/p75 DNA integration, Eu/Cy5; AID 743269, 2014;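 active = inhibition above the screen-wide mean plus 3 SD, cut at about 13% in these data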;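 note: signal is the Cy5 over europium emission ratio at 671 and 618 nm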
PRMT1 FP inh: PRMT1 methyltransferase inhibitors, primary screen, biochemical, fluorescence polarization. Protein arginine N-methyltransferase 1 (Homo sapiens), Q99873. recombinant PRMT1, activity-based probe fluorescence polarization. inhibition, % at 2.79 µM. 370,000 compounds, 1.3% hits;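 active = inhibition above about 21% made by adding two undisclosed values, limit read from the data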
Target sequence (Q99873 whole entry, looked up): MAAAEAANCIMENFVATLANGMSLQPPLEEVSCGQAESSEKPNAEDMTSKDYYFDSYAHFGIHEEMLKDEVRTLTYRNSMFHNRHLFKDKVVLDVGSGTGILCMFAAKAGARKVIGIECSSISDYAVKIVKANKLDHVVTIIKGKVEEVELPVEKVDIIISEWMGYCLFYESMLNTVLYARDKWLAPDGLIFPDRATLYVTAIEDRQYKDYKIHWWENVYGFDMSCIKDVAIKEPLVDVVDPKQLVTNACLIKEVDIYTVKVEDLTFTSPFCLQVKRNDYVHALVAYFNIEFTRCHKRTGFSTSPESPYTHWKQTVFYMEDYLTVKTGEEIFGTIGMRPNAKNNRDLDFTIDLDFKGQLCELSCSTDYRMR
ABHD5-PLIN5 conf: ABHD5-PLIN5 interaction inhibitors, confirmation, biochemical, luminescence; inhibition, % at 4 µM; AID 651612, 2012; shares compounds with ABHD5-PLIN5 inh; 2,200 compounds, 67% hits; in the data active = inhibition above about 23%
HNF4 split-luc: HNF4 dimerization inhibitors, counter-screen for ABHD5-PLIN5 interaction inhibitor project, biochemical, split-luciferase complementation, luminescence | shares compounds with ABHD5-PLIN5 inh | inhibition, % at 4 µM | 2,200 compounds, 77% hits | AID 651674, 2012;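 active = mean inhibition across replicate wells exceeding the computed hit threshold, cut at about 13% in these data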;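 note: light from luciferase halves that rejoin when HNF4 fusion proteins dimerize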
Hits are given with their value; 0 = inactive; - = not tested or not shown. Only some compounds are listed: those with a hit (about 4.1% of all), similar ones and a draw of the others.

SMILES	MBD2 DNA inh	UHRF1 MBD2 ctr	rCAG RNA binder	ABHD5-PLIN5 inh	LEDGF integ inh	PRMT1 FP inh	ABHD5-PLIN5 conf	HNF4 split-luc
CCN(CC)CCNC(=O)c1ccc(NC(=O)c2cn(-c3ccccc3)nc2-c2cccs2)cc1	0	0	0	35	0	0	0	0
N#Cc1cccc(-n2cc(COC(=O)NCCc3ccccc3)nn2)c1	0	0	0	-	0	0	-	-
CNCCCOc1ccc(C)cc1OC	0	0	0	56.7	0	0	0	0
Cc1ccccc1S(=O)(=O)N(C)C[C@@H]1OCc2cn(nn2)CCCC(=O)N([C@@H](C)CO)C[C@H]1C	0	0	0	-	0	0	-	-
CC(C)C[C@@H]1COc2cc(Br)ccc2S(=O)(=O)N1Cc1cn(CCC2OCCCO2)nn1	0	0	0	-	0	0	-	-
O=C(NCC1CCCO1)c1ccc(Cl)c(S(=O)(=O)N2CCOCC2)c1 (configuration not stated)	0	0	0	0	0	0	-	-
Cc1cc(C)nc(N2CCC(C(=O)N(C)CCc3ccccc3)CC2)n1	0	0	0	-	0	0	-	-
COc1ccc(C(=O)C(CN2CCOCC2)c2ccccc2)cc1F (configuration not stated)	0	0	0	24	0	0	0	63
Cc1cccn2c(=O)c3cc(C#N)c(=NC(=O)c4ccco4)n(Cc4ccco4)c3nc12	0	0	0	39.0	0	0	22.6	54.4
COc1ccc(Cn2nnnc2CN2CCN(c3ccc(OC)cc3)CC2)cc1	0	0	0	0	0	0	-	-
C=CCCC1(C)C(=O)N(c2ccccc2)c2ccccc21 (configuration not stated)	0	0	0	0	0	0	-	-
N=c1c(C(=O)NCc2ccco2)cc2c(=O)n3ccccc3nc2n1CC1CCCO1 (configuration not stated)	0	0	0	27.9	0	0	0	0
COc1ccc(N2C(=O)c3ccccc3C2=O)cc1	0	0	0	0	0	0	-	-
CC(=O)C1(C(=O)Nc2cc(C)cc(C)c2)CC(c2ccccn2)=NO1 (configuration not stated)	0	0	0	-	0	0	-	-
Oc1c(C(Nc2nc3ccccc3s2)c2ccco2)ccc2cccnc12 (configuration not stated)	0	0	0	45	0	0	0	14
CC1CCN(S(=O)(=O)c2ccc(NC(=O)Cn3nnc(-c4ccccc4F)n3)cc2)CC1	0	0	0	26	0	0	41	0
C=CCC1(C)C(=O)N(c2ccccc2)c2ccccc21 (configuration not stated)	0	0	0	31.6	0	0	0	0
COc1ccc(C2=CC(=O)N(Nc3ccccc3)C2=O)cc1	0	0	0	88	0	0	86	88
COc1cc(OC)c(C=CC(=O)c2ccccc2O)c(OC)c1	0	0	0	0	0	0	-	-
CCc1c(O)nc(SCC(=O)Nc2c(C)cccc2C)n(-c2ccc(F)cc2)c1=O	0	0	0	0	0	0	-	-
CC(=O)Nc1cccc(C(C)C2=CCCCC2)c1 (configuration not stated)	0	0	0	-	0	0	-	-
CN1CCN(CCCNC(=O)c2ccc(/C=C3\Sc4ccccc4N(Cc4ccccc4F)C3=O)cc2)CC1	0	0	0	33	0	0	0	0
COc1nccnc1NS(=O)(=O)c1ccc(N=Cc2c(C)[nH]n(-c3ccc(Cl)cc3)c2=O)cc1	0	0	0	-	0	0	-	-

Compound activity deposited in PubChem BioAssay by The Scripps Research Institute Molecular Screening Center.
